Measurements as given in PubChem BioAssay (NCI).
This is part of a sample that, as a whole, favours compounds with a hit. Of some 83,000 tested, about 20% had one in any assay.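 Method: cells in 96-well plates; compound added at one concentration; 48 h incubation; percent growth measured; values under 10 scored active.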 Values without a mark were called inactive. Active and inactive are the calls of the source.

The compounds below were run on LOX IMVI melanoma (assay: NCI-60 one-dose screen, 48 h (100 = growth as untreated, 0 = no growth, -100 = all killed)). Details: 10 µM.

SMILES | growth
CNc1nc(NC)c2cn[nH]c2n1 | 98.3%
O=C(CN1CCNCC1)N1CCOCC1 | 98.4%
CC1CCC2C(C)(C)C3CC12CC1OC13C (centres undefined) | 98.3%
COc1cc(OC)c2ccc(=O)oc2c1 | 96.6%
CCN(CC)CCCC(C)Nc1ccnc(/C=C/c2ccc(Cl)cc2)c1 (centres undefined) | -71.2% (active)
COC1=CC(=O)c2nc(Cl)ccc2C1=O | -95.7% (active)
COc1ccccc1NC(=O)C1=C(C)NC(C)=C(C(=O)Nc2ccccc2OC)C1c1cccc([N+](=O)[O-])c1 | 69.1%
N=c1c(C(=O)OCc2ccccc2)ncc(CCl)n1O | 42.2%
Cc1nc2c(ccc3ccccc32)s1 | 98.4%
CC(=O)OCC1OC(OC2=C(CC=C(C)C)C(=O)c3ccccc3C2=O)C(OC(C)=O)C(OC(C)=O)C1OC(C)=O (centres undefined) | 6.88% (active)
O=S(=O)(O)CC(O)CN1CCN(CCO)CC1 (centres undefined) | 96.8%
Cc1cc(OCCO)cc(C)c1Cl | 98%
CC1Cc2ccccc2O1 (centres undefined) | 97.4%
O=c1cc(-c2ccccc2)oc2c1ccc1ccccc12 | 89.3%
CCOC(=O)C1=C(C)NC(=O)NC1c1cccs1 (centres undefined) | 101%
CC(=O)c1ccc(C)c(N)c1 | 76.8%
COc1ccc(/C=C/c2cccc[n+]2C)cc1 | 94.2%
NC(=S)NN=C1CCCC1 | 88.6%
CCN(CC)c1ccc2nc3ccc(=[N+](CC)CC)cc-3oc2c1 | -22.7% (active)
CCCC(=O)Nc1ccc2c(c1)CN1C(=O)c3ccccc3C1=N2 | 105%

SMILES | growth
O=C(O)CCCC(=O)O | 95.3%
O=[N+]([O-])c1ccc(/C=C/C=C/c2ccccc2)c(Cl)c1 | 98%
Cc1cc2nc(CC(=O)c3ccccc3)c(=O)[nH]c2cc1C | 96.2%
N#Cc1c(N)sc(=S)c2c1CCCC2 | 99.4%
CCCCCCCCOC(=O)c1ccccn1 | 91.7%
CCN(CC)C(=O)/C=C(/C)c1ccccc1 | 98.7%
CC1C(=O)c2ccccc2CC1C(=O)O (centres undefined) | 92.4%
CCOc1ccc2[nH]c(=S)sc2c1 | 98.6%
CCC(C)(O)c1ccc(C)cc1 (centres undefined) | 106%
O=c1c2ccccc2c(Br)c(Br)c2ccccc12 | 3.1% (active)
O=[N+]([O-])c1ccc(Sc2ccncn2)c([N+](=O)[O-])c1 | 4.84% (active)
C/C(=C\c1cc(Cl)ccc1OCC(=O)O)[N+](=O)[O-] | 88.6%
COc1nc(N)nc2c1ncn2C1OC(CO)CC1O (centres undefined) | 107%
O=c1cc2oc3cc(O)c(O)cc3c(-c3ccccc3O)c-2cc1O | 64.8%
COc1cc(C(=O)N/N=C/c2cccc([N+](=O)[O-])c2)cc(OC)c1OC | 50.2%
CC1(C)Nc2cccc3c(N=Nc4ccc(N=Nc5ccccc5)c5ccccc45)ccc(c23)N1 | 77.6%
Oc1ccc(Cc2ccccc2)c2cccnc12 | 4.75% (active)
O=[N+]([O-])c1cccc2nsnc12 | 99.7%
CC(C)CCCC(=O)O | 105%
